IL1B secr inh – qHTS for Inhibitors of Inflammasome Signaling: IL-1-beta AlphaLISA Primary Screen; THP-1 LPS/ATP IL-1B secretion, AlphaLISA, 16 h; active compounds read low; activity change, % at 57.5 µM; actives 4.7% (n = 360,000); in the data active = activity change below about -50%; inconclusive = mostly about -30% to -49%
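Secreted IL-1B measured by AlphaLISA bead assay after 16 h compound exposure of THP-1 cells; compounds (final up to 57.5 uM) added 1 h before LPS (250 ng/mL) and ATP (1.25 mM) stimulation; lower signal means less secretion.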
KB-V1 cytotox – qHTS assay for MDR1-selective chemotherapeutics: Primary screen using the drug-selected MDR subline cells KB-V1; KB-V1 MDR cells viability, CellTiter-Glo, 72 h; Potency, µM (doses to about 46.1 µM), actives largely listed as cytotoxic; actives 3.4% (n = 400,000); AID 1347076, 2019; note: potency is the fitted concentration of half-maximal effect; nearly all actives have a fitted effect of over 60% in size
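KB-V1, DMEM (no phenol red) + 10% FBS; cpd pin-transferred, titration series; 72 h, 37 degrees C; CellTiter-Glo, luminescence. Data normalized, curve-fit.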
KB-3-1 tox – qHTS assay for MDR1-selective chemotherapeutics: Primary screen using the parental adenocarcinoma cell KB-3-1. Potency, µM (doses to about 46.1 µM), actives largely listed as cytotoxic. AID 1347075, 2019. actives 1.4% (n = 400,000). KB-3-1 viability, CellTiter-Glo ATP luminescence, 72 h; note: potency is the fitted concentration of half-maximal effect; nearly all actives have a fitted effect of over 60% in size
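Screening of KB-3-1 cells (DMEM, 10% FBS, phenol-red free) ran from lowest to highest compound concentration; after 72 h at 37 °C viability was read luminescently and curves fitted.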
HT1080NT lethal – qHTS for induction of synthetic lethality in tumor cells producing 2HG: qHTS for the HT-1080-NT fibrosarcoma cell line; AID 686970, 2013; Potency, µM (doses to about 46.1 µM), without a hit: top-dose activity, negative = less viability, usual class: cytotoxic; HT-1080-NT fibrosarcoma viability, CellTiter-Glo ATP luminescence, 48 h; actives 1.6% (n = 360,000);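 note: NT is the 2HG producing partner of a matched IDH1 knockdown line; potency is the fitted concentration of half-maximal effect; 0% = DMSO-treated cells and -100% = media-only wells without cells; nearly all actives have a fitted effect of over 55% in size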
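Luminescent CellTiter-Glo readout after 48 hours of compound exposure at 37 degrees C defined viability of HT-1080-NT cells. Activity was normalized to DMSO wells and cell-free media wells; concentration-response curves were fitted and assigned curve classes.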
HT1080 IDH1KD tx – qHTS for induction of synthetic lethality in tumor cells producing 2HG: qHTS for the HT-1080-IDH1KD cell line; Potency, µM (highest dose often 46.1 µM), without a hit: at the highest dose activity, negative = toxicity, most hits filed as cytotoxic; HT-1080 IDH1 knockdown viability, ATP luminescence, 48 h; AID 686971, 2013; actives 2% (n = 360,000);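 note: potency is the fitted concentration of half-maximal effect; 0% = DMSO wells and -100% = cell-free medium wells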
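Viability of IDH1-knockdown HT-1080 fibrosarcoma cells was assessed by CellTiter-Glo after 48 h at 37 °C with titrated compound; concentration-effect curves were classified by fit quality and response size.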
Numbers without * were called inactive. Most compounds without a hit are left out; they make up all but 8.8% or so of the library. Unless noted, calls come from the whole dose curve; as a rule, active = well fitted curve in the direction sought with a large enough effect; inconclusive = small, poorly fitted or top-dose-only effect, or another doubt; inactive = no such curve, though single readings can be large; an effect the other way counts as inactive or inconclusive. Unless noted, % is set by controls: 0 for no effect and ±100 for the full control effect.

`Cc1ccccc1C(=O)Nc1ccnn1C1CCN(C(=O)c2cnsn2)CC1` gave IL1B secr inh 17.4, KB-V1 cytotox inactive, KB-3-1 tox inactive, HT1080NT lethal 24.1% and HT1080 IDH1KD tx 5.2%.
Cc1nnc(SCCCN2C(=O)c3ccccc3C2=O)o1 was read as IL1B secr inh 0.0, KB-V1 cytotox inactive, KB-3-1 tox inactive, HT1080NT lethal 4.4% and HT1080 IDH1KD tx -1.2%.
For O=C1c2ccccc2C(=O)c2c(/C=C/N3CCCCC3)ccnc21 the results were IL1B secr inh -107.1*, KB-V1 cytotox 2.31µM*, KB-3-1 tox 7.31µM*, HT1080NT lethal -20.2% and HT1080 IDH1KD tx 23.1µM*.
`Cc1cccc(NC(=O)C2(C)CC3c4ccccc4C2c2ccccc23)c1C` (stereo not drawn) gave IL1B secr inh -13.5, KB-V1 cytotox 7.31µM*, KB-3-1 tox inconclusive, HT1080NT lethal 3.0% and HT1080 IDH1KD tx 4.3%.
`Cc1cnc(NC(=O)COc2cccc3c2OC(C)(C)C3)s1` gave IL1B secr inh -9.2, KB-V1 cytotox inconclusive, KB-3-1 tox inconclusive, HT1080NT lethal -11.3% and HT1080 IDH1KD tx 6.51µM*.
`CC(C)[C@H](NC(=O)c1ccccc1F)C(=O)OCCN1C(=O)c2ccccc2C1=O` gave IL1B secr inh 5.8, KB-V1 cytotox 14.6µM*, KB-3-1 tox inactive, HT1080NT lethal 9.4% and HT1080 IDH1KD tx 0.3%.
`O=C(NCc1ccccc1Cl)NCc1ccccc1Cl` gave IL1B secr inh 14.2, KB-V1 cytotox inactive, KB-3-1 tox inactive, HT1080NT lethal 14.8% and HT1080 IDH1KD tx 5.3%.
`COc1ccc(S(=O)(=O)NC(C)C)cc1C(=O)N1CCOCC1` gave IL1B secr inh -6.2, KB-V1 cytotox inactive, KB-3-1 tox inactive, HT1080NT lethal 8.2% and HT1080 IDH1KD tx 4.6%.
Screening O=C(Cc1ccc(Cl)cc1)NC1CCCCCC1 returned IL1B secr inh 1.1, KB-V1 cytotox inactive, KB-3-1 tox inactive, HT1080NT lethal 9.7% and HT1080 IDH1KD tx 9.4%.
Screening CCn1c(=O)c(C(=O)NNC(=O)c2ccccc2)c(O)c2ccccc21 returned IL1B secr inh 32.1, KB-V1 cytotox inconclusive, KB-3-1 tox inactive, HT1080NT lethal inconclusive and HT1080 IDH1KD tx -25.0%.
Screening Cc1c(NC(=O)c2cc(-c3ccc(F)cc3)on2)c(=O)n(-c2ccccc2)n1C returned IL1B secr inh 12.4, KB-V1 cytotox inconclusive, KB-3-1 tox inactive, HT1080NT lethal 4.9% and HT1080 IDH1KD tx 13.4%.
Screening O=C(Nc1cc(-c2nc3ncccc3o2)ccc1Cl)c1ccc([N+](=O)[O-])o1 returned IL1B secr inh -23.1, KB-V1 cytotox inconclusive, KB-3-1 tox 3.66µM*, HT1080NT lethal inconclusive and HT1080 IDH1KD tx inconclusive.
O=C(O)C1C2CC(C(Br)C2Br)C1C(=O)O (stereo not drawn) was read as IL1B secr inh 8.7, HT1080NT lethal 0.0% and HT1080 IDH1KD tx 2.2%.
CCCS(=O)(=O)N1CCCC(c2nc(-c3cccc(OC)c3)no2)C1 (stereo not drawn) was read as IL1B secr inh 0.0, KB-V1 cytotox 11.6µM*, KB-3-1 tox inactive, HT1080NT lethal 7.4% and HT1080 IDH1KD tx -3.2%.
NC(c1csc(Nc2cc(Oc3ccccc3)ncn2)n1)C1CCCCC1 (stereo not drawn) was read as IL1B secr inh -27.3, KB-V1 cytotox inconclusive, KB-3-1 tox inconclusive, HT1080NT lethal inconclusive and HT1080 IDH1KD tx 4.61µM*.
`COc1ccc(OC)c2[nH]c(=O)c(CCNC(=O)COc3ccccc3)cc12` gave IL1B secr inh -11.6, KB-V1 cytotox 9.2µM*, KB-3-1 tox inactive, HT1080NT lethal 9.0% and HT1080 IDH1KD tx -1.7%.
`O=C(CCCN1C(=O)/C(=C\c2ccccc2)SC1=S)Nc1cccc(C(=O)O)c1` gave IL1B secr inh -1.7, KB-V1 cytotox inactive, KB-3-1 tox inactive, HT1080NT lethal -0.1% and HT1080 IDH1KD tx -3.3%.
For CS(=O)(=O)c1sc(C#N)c2c1C(=O)CC(c1ccccc1)C2 (stereo not drawn) the results were IL1B secr inh -112.6*, KB-V1 cytotox inactive, KB-3-1 tox inactive, HT1080NT lethal 6.51µM* and HT1080 IDH1KD tx 23.1µM*.
`CCOc1ccc(NC(=O)Nc2cccn(Cc3ccccc3)c2=O)cc1` gave IL1B secr inh -74.2*, KB-V1 cytotox 5.8µM*, KB-3-1 tox inconclusive, HT1080NT lethal inconclusive and HT1080 IDH1KD tx inconclusive.
Cc1cccn2c(=O)c3cc(C(=O)NCCN4CCOCC4)c(=N)n(CCc4ccccc4)c3nc12 was read as IL1B secr inh -63.4*, KB-V1 cytotox inconclusive, KB-3-1 tox inactive, HT1080NT lethal -11.4% and HT1080 IDH1KD tx 0.5%.
CC(C)c1ccc(/C=N/Nc2ccc(C(=O)O)cc2)cc1 was read as IL1B secr inh 49.1, KB-V1 cytotox inactive, KB-3-1 tox inactive, HT1080NT lethal 2.3% and HT1080 IDH1KD tx 5.2%.
Screening N#Cc1cc2cc3c(cc2nc1N1CCCCC1)OCCO3 returned IL1B secr inh -10.6, KB-V1 cytotox inactive, KB-3-1 tox inactive, HT1080NT lethal -0.5% and HT1080 IDH1KD tx -2.3%.
COc1cccc(CN2CC(C(=O)N(C)Cc3ccnc4ccccc34)CCC2=O)c1 (stereo not drawn) was read as IL1B secr inh 7.1, KB-V1 cytotox inactive, KB-3-1 tox inactive, HT1080NT lethal -4.6% and HT1080 IDH1KD tx -2.2%.
Cn1c(=O)c(C(=O)NC2CCCCCC2)c(O)c2ccccc21 was read as IL1B secr inh 32.2, KB-V1 cytotox inactive, KB-3-1 tox inactive, HT1080NT lethal 7.1% and HT1080 IDH1KD tx 4.5%.
Screening O=C(Nc1ccc(Cl)c(Cl)c1)Nc1nccs1 returned IL1B secr inh -10.0, KB-V1 cytotox 4.11µM*, KB-3-1 tox 4.61µM*, HT1080NT lethal inconclusive and HT1080 IDH1KD tx inconclusive.
FC(F)(Cl)c1nnc2ccc(Cl)nn12 was read as IL1B secr inh 43.7, KB-V1 cytotox inconclusive, KB-3-1 tox 6.51µM*, HT1080NT lethal inconclusive and HT1080 IDH1KD tx inconclusive.
Screening NC(=O)CN1C(=O)NC2(CCCc3sccc32)C1=O (stereo not drawn) returned IL1B secr inh 9.0, KB-V1 cytotox inactive, KB-3-1 tox inactive, HT1080NT lethal 21.0% and HT1080 IDH1KD tx 16.4%.
Screening Cc1ccccc1N1CCN(C2CCCN(C(=O)c3cn4cccc(C)c4n3)C2)CC1 (stereo not drawn) returned IL1B secr inh 0.0, KB-V1 cytotox inconclusive, KB-3-1 tox inactive, HT1080NT lethal 7.0% and HT1080 IDH1KD tx -28.6%.
Screening COc1ccc(-c2csc(NC(=O)C3CSC4(C)CCC(=O)N34)n2)cc1 (stereo not drawn) returned IL1B secr inh 10.8, KB-V1 cytotox inactive, KB-3-1 tox inactive, HT1080NT lethal 9.9% and HT1080 IDH1KD tx 5.3%.

Source: PubChem
